Data on 63 molecules can be found in publication PMC4336329 (PLoS ONE, 2015).

Structures are written as SMILES. Screen size: about 310,000 compounds; about 14,000 (4.5%) showed an effect of 50% or more. Effects have a minus sign here. The entries come from a sample that favours strong results as a whole.
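Further: peak tail current of the secondary pulse compared with the same well before compound.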

The target of the test is human ether-à-go-go-related gene (hERG) potassium channel (human, UniProt Q12809). The experiment in a line: primary screen, population patch clamp on CHO cells stably expressing hERG; higher = less effect of the substance.
human ether-à-go-go-related gene (hERG) potassium channel, sequence (Q12809 whole entry, looked up): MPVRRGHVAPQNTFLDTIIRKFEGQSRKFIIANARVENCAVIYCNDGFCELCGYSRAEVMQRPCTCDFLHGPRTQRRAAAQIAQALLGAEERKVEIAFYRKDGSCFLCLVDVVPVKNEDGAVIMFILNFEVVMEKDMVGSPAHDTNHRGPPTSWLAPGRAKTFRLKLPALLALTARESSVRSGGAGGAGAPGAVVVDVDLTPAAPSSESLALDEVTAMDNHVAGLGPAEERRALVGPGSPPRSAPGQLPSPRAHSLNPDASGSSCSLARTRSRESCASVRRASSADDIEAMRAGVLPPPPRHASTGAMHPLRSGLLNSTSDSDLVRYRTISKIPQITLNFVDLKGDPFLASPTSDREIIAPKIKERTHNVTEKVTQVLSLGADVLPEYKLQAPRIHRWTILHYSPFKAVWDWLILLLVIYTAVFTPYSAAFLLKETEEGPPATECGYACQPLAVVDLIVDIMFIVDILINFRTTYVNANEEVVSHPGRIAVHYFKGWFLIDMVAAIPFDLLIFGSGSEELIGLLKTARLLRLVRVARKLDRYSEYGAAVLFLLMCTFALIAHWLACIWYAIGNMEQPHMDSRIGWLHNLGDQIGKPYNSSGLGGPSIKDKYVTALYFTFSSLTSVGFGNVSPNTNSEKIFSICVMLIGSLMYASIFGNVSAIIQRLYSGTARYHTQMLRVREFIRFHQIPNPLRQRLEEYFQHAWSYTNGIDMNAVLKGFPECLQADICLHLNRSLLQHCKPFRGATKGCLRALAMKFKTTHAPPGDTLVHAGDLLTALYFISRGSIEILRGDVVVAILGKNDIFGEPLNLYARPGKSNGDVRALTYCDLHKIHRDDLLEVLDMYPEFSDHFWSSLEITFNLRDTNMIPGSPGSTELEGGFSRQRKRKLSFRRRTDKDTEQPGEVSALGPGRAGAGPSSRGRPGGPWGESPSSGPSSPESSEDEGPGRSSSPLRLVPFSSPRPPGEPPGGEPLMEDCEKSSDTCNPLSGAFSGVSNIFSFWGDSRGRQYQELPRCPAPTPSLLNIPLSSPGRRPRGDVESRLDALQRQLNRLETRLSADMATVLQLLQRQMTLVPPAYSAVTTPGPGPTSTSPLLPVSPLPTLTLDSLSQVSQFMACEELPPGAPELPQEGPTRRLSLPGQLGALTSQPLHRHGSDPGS
As to `CC(C)Cn1c(CN2CCN(C(=O)c3ccco3)CC2)nc2c1c(=O)n(C)c(=O)n2C`, the “hERG current change (%, negative = inhibition) at 10uM” value stood at -12.2%. Turning to `COc1ccc(NC2CCCN(C(=O)C3(C)CCCCC3)C2)cc1OC` (stereo not drawn), the “hERG current change (%, negative = inhibition) at 10uM” value was 11.3%. Regarding `Cc1cccc(N2CCc3c2nc2ccccc2c3N)c1.O=C(O)C(=O)O`, the “hERG current change (%, negative = inhibition) at 10uM” value is -53.7%. With `Cc1cccc(N2CCN(C(=O)C3CCN(c4nnc(-n5cccc5)s4)CC3)CC2C)c1` (stereo not drawn), the “hERG current change (%, negative = inhibition) at 10uM” value is on record as -55.8%. On to `O=C(NS(=O)(=O)Nc1ccccn1)c1c[nH]c2ccccc12`, for which the “hERG current change (%, negative = inhibition) at 10uM” value was 15.4%.

`CCCCCCN1C2=NCCCN2c2ccccc21.Cl`: the “hERG current change (%, negative = inhibition) at 10uM” value is -78.3%. To `O=c1oc(-c2ccc(Br)cc2)nc2ccccc12` belongs 17.8%; to `O=C(COC(=O)CNC(=O)c1ccccc1Cl)Nc1ncc(C(F)(F)F)cc1Cl`, -1.76%; to `N#C/C=C(/N)N1CCN(c2ccc(Cl)c(Cl)c2)CC1`, -73.9%. With `Cc1ccc(CN2CCN(/N=C/c3cc(Br)cc(Br)c3O)CC2)cc1`, the “hERG current change (%, negative = inhibition) at 10uM” value is listed as 5.09%. On to `Cc1cc(C)n(CC(O)COc2ccc(F)cc2)n1` (stereo not drawn), for which the “hERG current change (%, negative = inhibition) at 10uM” value was 9.76%. Take `CSc1cccc(NC(=S)N2CCC(N(C)C3CCCC3)CC2)c1`: the “hERG current change (%, negative = inhibition) at 10uM” value was -29.2%.

For the molecule `CC(C(=O)NCC1CCCO1)n1cccc1C(=O)c1ccccc1` (stereo not drawn), the “hERG current change (%, negative = inhibition) at 10uM” value is recorded as 15.1%. Consider `CC(C(=O)NC1CCCc2ccccc21)N1CCN(Cc2ccc3c(c2)OCO3)CC1` (stereo not drawn), for which the “hERG current change (%, negative = inhibition) at 10uM” value was -51.9%. For `COc1cc([N+](=O)[O-])ccc1NC(=O)CN1CCCC1` the value was 3.84%; for `COCCc1nnc(NC(=O)Cc2ccccc2)s1`, 4.67%; for `CCCc1c(C(=O)N/N=C/c2ccccc2C(F)(F)F)nnn1-c1nonc1N`, 11.8%. On to `O=C(O)c1ccccc1C(=O)Nc1ccc(Br)c(C(F)(F)F)c1`, for which the “hERG current change (%, negative = inhibition) at 10uM” value is reported as -70.6%. For `Cc1ccccc1-c1nc(CS(=O)CC(=O)NCCN2CCN(Cc3ccccc3)CC2)c(C)o1` (stereo not drawn) the value was -58.7%; for `Cc1ccc(NC(=O)c2ccc3c(=O)n4c(nc3c2)CCCCC4)cc1F`, -24.6%. With `COc1ccc(C2CC(c3ccc(Br)cc3)=NN2C(=O)CCC(=O)O)cc1OC` (stereo not drawn), the “hERG current change (%, negative = inhibition) at 10uM” value was 9.97%.

For `CCOC(=O)N1CCN(C(=O)CCc2ccccc2)CC1`, the “hERG current change (%, negative = inhibition) at 10uM” value is given as 5.12%.

Consider `CCCCn1c(N)c(N(CCOC)C(=O)C2CCN(S(=O)(=O)c3ccc(F)cc3)CC2)c(=O)[nH]c1=O`, for which the “hERG current change (%, negative = inhibition) at 10uM” value is -1.06%.

Turning to `CCOC(=O)C1(CC2CC2)CCN(Cc2cnc(-c3ccccc3C)nc2)CC1`, the “hERG current change (%, negative = inhibition) at 10uM” value is recorded as -10.4%. As to `COc1ccc(NC(=S)NCCC(c2ccccc2)c2ccccc2)c(OC)c1`, the “hERG current change (%, negative = inhibition) at 10uM” value is listed as 2.53%. As to `O=C(CSc1nnc(CNC(=O)c2ccco2)o1)Nc1cccc(C(F)(F)F)c1`, the “hERG current change (%, negative = inhibition) at 10uM” value is recorded as -48.3%.

For `COc1ccccc1OC(=O)c1ccc(SC)cc1OC`, the “hERG current change (%, negative = inhibition) at 10uM” value is on record as -24%.

In the case of `CN(C(=O)COC(=O)c1cc(-c2ccccc2Cl)nc2ccccc12)C1CCS(=O)(=O)C1` (stereo not drawn), the “hERG current change (%, negative = inhibition) at 10uM” value is reported as -30.9%. As for `CC(=O)Nc1cccc(N(C(=O)C2COc3ccccc3O2)C(C(=O)NC2CCCCC2)c2cn(C)nc2C)c1` (stereo not drawn), the “hERG current change (%, negative = inhibition) at 10uM” value is on record as 24.1%. Regarding `CN1CCN(C(=O)CCCOc2ccc(Cl)cc2Cl)CC1`, the “hERG current change (%, negative = inhibition) at 10uM” value was -61.6%.

In the case of `COc1ccc(NC(=O)C/C(C)=N/NC(=O)c2ccco2)c([N+](=O)[O-])c1`, the “hERG current change (%, negative = inhibition) at 10uM” value is listed as -33.9%. In the case of `Cc1cccc(OCC(=O)N2CCCc3ccccc32)c1`, the “hERG current change (%, negative = inhibition) at 10uM” value is 8.85%. For the molecule `CCn1cc(C(=O)O)c(=O)c2cc(F)c(N/N=C/c3ccccc3)cc21`, the “hERG current change (%, negative = inhibition) at 10uM” value was determined as -27.2%.

Consider `CC(Oc1ccc([N+](=O)[O-])cc1)C(=O)NCC1CCCO1` (stereo not drawn), for which the “hERG current change (%, negative = inhibition) at 10uM” value is -7.02%. `CN(CCOc1ccc(Cl)cc1)C(=O)c1ccc(S(=O)(=O)N2CCOCC2)cc1`: the “hERG current change (%, negative = inhibition) at 10uM” value was -74.9%.

As to `Cc1ccc(N2CC(C(=O)OCC(=O)c3c(N)n(CC(C)C)c(=O)n(C)c3=O)CC2=O)cc1` (stereo not drawn), the “hERG current change (%, negative = inhibition) at 10uM” value is -3.07%.

With `Cc1ccc(-n2cc(-c3ccccc3)c3c(N4CCN(C)CC4)ncnc32)cc1`, the “hERG current change (%, negative = inhibition) at 10uM” value is -9.95%. For the molecule `CC(NC(=O)CSc1nnc(-c2cc3cc(Cl)ccc3o2)n1C)c1ccccc1` (stereo not drawn), the “hERG current change (%, negative = inhibition) at 10uM” value was -12%. `COc1ccc(C2=NOC(C(=O)Nc3ccc4c(c3)OCCO4)C2)c(OC)c1` (stereo not drawn): the “hERG current change (%, negative = inhibition) at 10uM” value was 3.96%. As to `CCCCCn1c(=NC(C)=O)c(C#N)cc2c(=O)n3ccccc3nc21`, the “hERG current change (%, negative = inhibition) at 10uM” value was -43%. As for `CC(=O)c1ccc(NC(=O)C(=O)c2cn(CC(=O)N3CCCCC3)c3ccccc23)cc1`, the “hERG current change (%, negative = inhibition) at 10uM” value is 6.65%.

Consider `Cc1ccc(C(=O)NC2CCN(C(=O)Nc3ccc(F)cc3)CC2)cc1`, for which the “hERG current change (%, negative = inhibition) at 10uM” value is 1.24%.

With `COc1ccccc1N1CCN(CC(=O)Nc2ccnn2C2CCCC2)CC1`, the “hERG current change (%, negative = inhibition) at 10uM” value is on record as 3.01%. Turning to `CS(=O)(=O)c1cccc(C(=O)Nc2cccc(-c3nc4ccccc4[nH]3)c2)c1`, the “hERG current change (%, negative = inhibition) at 10uM” value was -56.7%. As for `O=C(c1c(F)cccc1F)N1CCC(n2nnc3cc(C(F)(F)F)ccc32)CC1`, the “hERG current change (%, negative = inhibition) at 10uM” value was determined as -21.4%. With `CCCCc1cc(=O)oc2c3c(cc(OCC(=O)NCCCO)c12)OC(C)(C)CC3`, the “hERG current change (%, negative = inhibition) at 10uM” value is reported as -18.1%. As for `Cc1ccc(C)c(CN2CCC(CNC(=O)Nc3ccc(C)c(C)c3)CC2)c1`, the “hERG current change (%, negative = inhibition) at 10uM” value was -74.3%.

For `CN(C)c1ccc(C(CC(=O)O)NC(=O)c2ccc(Cl)cc2)cc1` (stereo not drawn), the “hERG current change (%, negative = inhibition) at 10uM” value amounted to -9.38%.

On to `CC(C)CC(=O)Nc1cccc(-c2nc3ccccc3[nH]2)c1`, for which the “hERG current change (%, negative = inhibition) at 10uM” value stood at -16.5%.

Regarding `CC12CC3CC(C)(C1)CC(C(=O)NCc1cccnc1)(C3)C2`, the “hERG current change (%, negative = inhibition) at 10uM” value came out at -11.6%. As for `COC(=O)C(C)Sc1nc2c(c(=O)[nH]c(=O)n2C)n1CCCc1ccccc1` (stereo not drawn), the “hERG current change (%, negative = inhibition) at 10uM” value is recorded as -72.2%. Regarding `CS(=O)(=O)N(CC(=O)N1CCN(Cc2ccccc2)CC1)c1ccc2c(c1)OCCO2`, the “hERG current change (%, negative = inhibition) at 10uM” value was -5.94%. As for `O=C1c2ccccc2C(=O)N1COc1ccc(S(=O)(=O)N2CCOCC2)cc1[N+](=O)[O-]`, the “hERG current change (%, negative = inhibition) at 10uM” value turned out to be -22.8%. Turning to `CCCSc1nc2sc3c(c2c(=O)n1CC)CC(C)(C)OC3`, the “hERG current change (%, negative = inhibition) at 10uM” value was 3.41%.

In the case of `Cc1ccccc1CSCCNC(=O)c1ccc(Cl)c(S(=O)(=O)N2CCOCC2)c1`, the “hERG current change (%, negative = inhibition) at 10uM” value was -42.2%. For `CC(=O)N1CCN(C(=O)c2ccc(OC3CCN(CCc4ccccc4)CC3)cc2)CC1`, the “hERG current change (%, negative = inhibition) at 10uM” value is recorded as 15.6%. As for `COc1cccc(N2CCc3c(C)nc4ccc(Cl)cc4c32)c1`, the “hERG current change (%, negative = inhibition) at 10uM” value was -72.9%. With `CC(C)NC(=O)c1sc2nc3c(c(-c4cccs4)c2c1N)CN(C)CC3`, the “hERG current change (%, negative = inhibition) at 10uM” value was found to be -25.8%. To `COc1cccc(CC(=O)NC2CCCN(Cc3ccc(Cl)cc3)C2)c1` (stereo not drawn) belongs -26.3%. To `CCOCC(=O)Nc1c(C(=O)N2CCN(c3ncccn3)CC2)oc2ccccc12` belongs -21.4%; to `Cn1c(N2CCNCC2)nc2ccccc21`, -15.7%.

In the case of `CN(Cc1ccccc1)Cc1nc2c(c(=O)n(C)c(=O)n2C)n1CCCc1ccccc1`, the “hERG current change (%, negative = inhibition) at 10uM” value is -50.3%. In the case of `CN(C)CCCN(C(=O)c1ccc(S(=O)(=O)N(C)C2CCCCC2)cc1)c1nc2ccc(Br)cc2s1.Cl`, the “hERG current change (%, negative = inhibition) at 10uM” value amounted to 2.39%.
